Screening data from PubChem.
Hits are enriched below; roughly 6.7% of the tested compounds scored in any of these assays.
T cruzi growth-1 = T. cruzi proliferation inhibition. T. cruzi beta-gal in NIH3T3, GalScreen luminescence, 90 h. inhibition, % at 8.34 µM. AID 624255. 77,000 tested, 5.9% active;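 active means mean inhibition above about 93%, with at least 55% of replicates each passing it, limit read from the data, passing the limit was not always enough; inconclusive means only one of those two conditions holds; inactive means neither condition holds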
Pf Dd2 inh = blocks growth of Plasmodium falciparum Dd2 parasites; P. falciparum Dd2 growth, SYBR Green, 72 h; stronger effect = lower value; activity change, % at 10 µM; 94,000 tested, 2.3% active; AID 1159554; in the data active means activity change below about -80%; inconclusive means no clear call, values can overlap the other calls
C diff growth = C. difficile growth inhibition. growth activity, negative = inhibition, % at 16 µg/mL (by protocol). 86,000 tested, 0.25% active. Clostridium difficile clinical isolate growth, OD600, 24 h; stronger effect = lower value;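 active means mean growth activity at or below -80% and every replicate also at or below -80%; inconclusive means mean at or below -80% but some replicate above -80%; inactive means mean growth activity above -80%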
T cruzi growth-2 = blocks T. cruzi growth in NIH3T3 host cells; shares compounds with T cruzi growth-1; T. cruzi beta-gal in NIH3T3, GalScreen luminescence, 90 h; inhibition, % at 8.35 µM; 5,600 tested, 72% active; AID 651739;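 active means mean replicate inhibition above about 95% and at least 55% of replicates individually reaching it, limit read from the data; inconclusive means only one of the two criteria is met; inactive means neither criterion is met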
T cruzi growth-3 = blocks T. cruzi growth in NIH3T3 host cells | shares compounds with T cruzi growth-1 | T. cruzi beta-gal in NIH3T3, GalScreen luminescence, 90 h | inhibition, % at 2.09 µM | 5,600 tested, 21% active;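 active means mean inhibition above about 95%, with at least 55% of replicates also reaching it, limit read from the data; inconclusive means meets just one of the two conditions; inactive means meets neither condition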
NIH3T3 tox = NIH/3T3 (mouse) viability loss; shares compounds with T cruzi growth-1; NIH/3T3 viability, CellTiter-Glo ATP luminescence, 90 h; cytotoxicity (signal decrease), % at 8.35 µM; 5,600 tested, 14% active; AID 651742;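 active means mean signal decrease across replicates above about 35% based on untreated-well scatter, with enough replicates individually passing, limit read from the data; inconclusive means no rule stated though some were filed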
NIH3T3 tox 2 = kills mouse NIH/3T3 fibroblasts; inhibition, % at 24.9 µM; 5,600 tested, 56% active; NIH/3T3 viability, CellTiter-Glo ATP luminescence, 90 h; AID 651744; shares compounds with T cruzi growth-1;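 active means mean loss of cell viability signal at or above a set limit, and enough replicates individually reaching it; inconclusive means meets only the mean limit or only the replicate share; inactive means meets neither condition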
A number is an active result; i = inactive; ? = inconclusive; nt = no result shown.

SMILES | T cruzi growth-1 | Pf Dd2 inh | C diff growth | T cruzi growth-2 | T cruzi growth-3 | NIH3T3 tox | NIH3T3 tox 2
COc1cccc(S(=O)(=O)Nc2ccc3c(c2)OC[C@@H](C)N(Cc2ccccc2F)C[C@@H](C)[C@H](OC)CN(C)C3=O)c1 | 96 | i | nt | 105 | i | i | i
COc1ccc(NC(=O)Nc2ccc3c(c2)C(=O)N([C@H](C)CO)C[C@H](C)[C@@H](CN(C)CC2CCCCC2)OCCCC[C@H](C)O3)cc1 | 96 | i | i | 105 | 112 | i | 105
CC(C)CC#Cc1ccc2c(c1)O[C@H](CN(C)Cc1ccc(F)cc1)[C@H](C)CN([C@H](C)CO)S2(=O)=O | i | i | i | nt | nt | nt | nt
O=C(C[C@H]1CC[C@H](NC(=O)CC2CC2)[C@H](CO)O1)NCc1ccc(Cl)cc1 | i | i | nt | nt | nt | nt | nt
CCC(=O)Nc1ccc2c(c1)OC[C@@H](C)N(C(=O)Cc1ccccn1)C[C@H](C)[C@H](OC)CN(C)C2=O | nt | i | i | nt | nt | nt | nt
O=C(Cc1cccnc1)N[C@@H]1CC[C@@H](CCNS(=O)(=O)c2ccccc2Cl)O[C@@H]1CO | i | i | i | nt | nt | nt | nt
C[C@H]1CN([C@@H](C)CO)S(=O)(=O)c2ccc(C#Cc3ccccc3)cc2O[C@@H]1CN(C)S(=O)(=O)c1ccccc1F | 125 | i | i | 98 | 103 | i | 29
C[C@H](CO)N1C[C@H](C)[C@@H](CN(C)S(=O)(=O)c2ccccc2F)Oc2cc(-c3ccncc3)ccc2S1(=O)=O | nt | i | i | nt | nt | nt | nt
C[C@H]1CN([C@@H](C)CO)C(=O)c2cc(NC(=O)Cc3cn(C)c4ccccc34)ccc2O[C@H]1CN(C)CC1CC1 | i | i | i | nt | nt | nt | nt
COc1ccc(S(=O)(=O)Nc2ccc3c(c2)CC(=O)N([C@@H](C)CO)C[C@@H](C)[C@H](CN(C)CC2CCCCC2)O3)cc1 | i | i | i | nt | nt | nt | nt
CCS(=O)(=O)N1CCCCN2[C@H](C1)[C@H](c1ccc(-c3cccc(C#N)c3)cc1)[C@@H]2CO | 107 | i | i | i | i | i | i
COCC(=O)N1[C@H](C(=O)NCc2ccccc2)[C@@H](CO)[C@@H]2Cn3c(cccc3=O)[C@@H]21 | i | nt | i | nt | nt | nt | nt
C[C@@H]1CN([C@H](C)CO)C(=O)c2cc(NC(=O)Nc3cccc4ccccc34)ccc2O[C@@H](C)CCCCO[C@H]1CN(C)C(=O)Nc1ccc(C(F)(F)F)cc1 | i | i | i | nt | nt | nt | nt
O=C(c1ccc(F)cc1)N1CCCCN2[C@H](CO)[C@H](c3ccc(-c4ccc(F)cc4)cc3)[C@@H]2C1 | 104.7 | i | i | 108.1 | i | i | 72.7
C[C@H](CO)N1C[C@H](C)[C@H](CN(C)C(=O)C2CC2)Oc2cc(C#Cc3ccncc3)ccc2S1(=O)=O | 105.2 | i | nt | 105.0 | i | i | 65.4
Cc1nn(C)cc1NC(=O)C[C@@H]1CC[C@@H]2[C@H](COc3ccc(NC(=O)NC(C)C)cc3C(=O)N2C)O1 | i | i | i | nt | nt | nt | nt
C[C@@H]1CCCCO[C@@H](CN(C)C(=O)Nc2ccc3c(c2)OCO3)[C@H](C)CN([C@@H](C)CO)C(=O)c2cc(NC(=O)NC3CCCCC3)ccc2O1 | i | i | i | nt | nt | nt | nt
C/C=C/c1ccc([C@@H]2[C@H](CO)N(C(=O)C3CC3)[C@H]2CN(CC)C(C)=O)cc1 | 100 | i | i | i | i | i | i
COc1ccc(S(=O)(=O)N(C)C[C@@H]2OCCCC[C@H](C)Oc3ccc(NC(=O)Nc4ccccc4)cc3C(=O)N([C@H](C)CO)C[C@@H]2C)cc1 | 110 | i | i | 106 | i | i | i
O=C(C[C@@H]1CC[C@H](NC(=O)Nc2ccc(C(F)(F)F)cc2)[C@H](CO)O1)NCc1ccccn1 | i | i | i | nt | nt | nt | nt
COc1ccccc1-c1ccc([C@H]2[C@@H](C#N)N(C(=O)C3CC3)[C@@H]2CO)cc1 | 102.7 | i | i | 109.8 | i | i | 34.8
CC(C)C(=O)Nc1ccc2c(c1)C(=O)N(C)[C@H]1CC[C@H](CC(=O)NCc3ccccc3)O[C@@H]1CO2 | 103 | i | i | 98 | i | i | i
Cc1cccc(-c2ccc([C@H]3[C@@H](CO)N4CCCCN(C(=O)NC(C)C)C[C@@H]34)cc2)c1 | i | i | i | nt | nt | nt | nt
C[C@@H]1CCCCO[C@@H](CN(C)Cc2ccc(C(F)(F)F)cc2)[C@@H](C)CN([C@H](C)CO)C(=O)c2cc(NC(=O)Nc3ccc(F)cc3)ccc2O1 | 102 | i | nt | 101 | i | i | i
CC(C)CC#Cc1ccc2c(c1)O[C@@H](CN(C)S(=O)(=O)c1cccc(F)c1)[C@@H](C)CN([C@@H](C)CO)S2(=O)=O | 121 | i | i | i | 112 | i | 105
SMILES | T cruzi growth-1 | Pf Dd2 inh | C diff growth | T cruzi growth-2 | T cruzi growth-3 | NIH3T3 tox | NIH3T3 tox 2
C[C@@H]1CN([C@@H](C)CO)C(=O)c2cc(C#Cc3ccccn3)cnc2O[C@H]1CN(C)Cc1cccnc1 | i | i | i | nt | nt | nt | nt
O=C(Nc1ccc(F)cc1)N1C[C@@H]2[C@H](c3ccccc31)[C@H](CO)N2C(=O)c1ccccc1F | i | i | i | nt | nt | nt | nt
C[C@@H]1CCCCO[C@H](CN(C)CC2CCCCC2)[C@H](C)CN([C@@H](C)CO)C(=O)c2cc(NS(=O)(=O)c3cccs3)ccc2O1 | i | i | i | nt | nt | nt | nt
CCCNC(=O)N1[C@H](CO)[C@H](c2ccccc2)[C@@H]1C#N | i | i | i | nt | nt | nt | nt
O=C(C[C@@H]1C[C@@H]2c3cc(NC(=O)Nc4ccccc4F)ccc3O[C@@H]2[C@H](CO)O1)NC1CCCCC1 | i | i | i | nt | nt | nt | nt
CCNC(=O)C[C@@H]1CC[C@@H](NC(=O)C2CC2)[C@H](CO)O1 | i | i | nt | nt | nt | nt | nt
COc1ccccc1-c1ccc([C@@H]2[C@@H](C#N)N(C(=O)C3CC3)[C@@H]2CO)cc1 | 104.1 | i | i | i | i | i | i
O=C(c1ccc2c(c1)OCO2)N1CCCCN2[C@H](CO)[C@H](c3ccc(-c4ccccc4)cc3)[C@H]2C1 | i | i | i | nt | nt | nt | nt
